Experimental data published in PubChem BioAssay (NCI).
The panel holds about 83,000 compounds, 20% with a hit somewhere; the sample as a whole holds those more often.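 Negative percent growth values reflect cell death: -40 means 40% of the cells present at the start died, and -100 means all died.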 A number with no mark means an inactive call. Activity calls are given as the source filed them. How the source made its calls: active means growth percent below 10; inactive means the rest.

Tested on: HL-60(TB) leukemia
Experiment: NCI-60 one-dose screen, 48 h (100 = growth as untreated, 0 = no growth, -100 = all killed)
Conditions: 10 µM unless noted

SMILES | growth
CCCSc1nc(NCCc2c[nH]c3ccccc23)c(C#N)c(-c2ccc(F)cc2)n1 | 54.2%
N/C(=N\c1nc2ccccc2s1)NC(=O)NCCCCCCO | 45.8%
COc1cccc(/C=C/c2nc3ccccc3c(=O)n2CC(=O)Nc2ccc(Cl)cc2)c1 | 115%
CN(C)CCNC(=O)OCCCCOc1cc(O)c2c(=O)cc(-c3ccccc3)oc2c1 | -61.6% (active)
